Assay results from the antibiotic and cytotoxicity screens of Wong et al. (2023).
About 1,500 (3.8%) of roughly 39,000 compounds were called active. The sample holds actives, similar compounds and a random draw of the others, so the mix is not that of the screen.

Tested on: HSkMC (human skeletal muscle cells)
Assay: cytotoxicity call (relative viability < 0.9)
Conditions: 10 µM

| Compound | cytotoxicity call |
| --- | --- |
| C[C@@H](NC(=O)C[C@H]1CC[C@@H](NC(=O)CN2CCOCC2)[C@@H](CO)O1)c1ccccc1 | inactive |
| C[C@H](CO)N1C[C@H](C)[C@H](CN(C)Cc2ccc3c(c2)OCO3)Oc2ccc(NC(=O)Nc3ccc(C(F)(F)F)cc3)cc2C1=O | active |
| C[C@H](CO)N1C[C@H](C)[C@@H](CN(C)Cc2ccc(Oc3ccccc3)cc2)Oc2c(NC(=O)Nc3ccc(C(F)(F)F)cc3)cccc2C1=O | active |
| CC(C)[C@H]1C(=O)N[C@@H](CCCNC(=N)N)C(=O)NCC(=O)N[C@@H](CC(=O)O)C(=O)N[C@H](Cc2ccccc2)C(=O)N1C | inactive |
| COc1ccc2c3c(n(c2c1)C)[C@@H](CO)N(C[C@]13CCN(CC1)C(=O)c1ccccc1F)C(=O)Nc1ccc(cc1)F | inactive |
| C[C@@H]1CN([C@H](C)CO)C(=O)Cc2cc(NC(=O)Nc3ccc(C(F)(F)F)cc3)ccc2O[C@H]1CN(C)C(=O)Nc1ccc(F)cc1 | inactive |
| CN(C)Cc1cn(CC[C@@H]2CC[C@H](N)[C@H](CO)O2)nn1 | inactive |
| CN(C)CC(=O)N1[C@@H]2Cn3c(ccc(C4=CCCC4)c3=O)[C@H]1[C@@H](C(=O)NCC1CC1)[C@@H]2CO | inactive |
| C[C@H](CO)N1C[C@H](C)[C@@H](CN(C)Cc2ccccc2)Oc2ccc(NC(=O)Nc3ccc(C(F)(F)F)cc3)cc2CC1=O | active |
| C[C@H](CO)N1C[C@H](C)[C@@H](CN(C)S(=O)(=O)c2cccs2)OCCCC[C@H](C)Oc2ccc(NC(=O)Nc3ccc4c(c3)OCO4)cc2C1=O | active |
| CCCC[P+](CCCC)(CCCC)Cc1ccc(NC(=O)[C@H](Cc2ccc3ccccc3c2)N/C(=N/C2CCCCC2)NC2CCCCC2)cc1 | inactive |
| C[C@H]1CN([C@@H](C)CO)C(=O)c2cc(NC(=O)Cc3cn(C)c4ccccc34)ccc2O[C@H]1CN(C)Cc1ccc(-c2ccccc2)cc1 | inactive |
| C[C@@H]1CN([C@H](C)CO)C(=O)c2cc(NC(=O)Nc3ccc(C(F)(F)F)cc3)ccc2O[C@H]1CN(C)Cc1ccc(Oc2ccccc2)cc1 | inactive |
| COc1ccc(CN(C)C[C@H]2OCCCC[C@H](C)Oc3ccc(NS(=O)(=O)c4ccc(OC)cc4)cc3C(=O)N([C@H](C)CO)C[C@@H]2C)cc1 | inactive |
| C[C@@H]1CN([C@@H](C)CO)C(=O)c2cc(NS(=O)(=O)c3ccc(Cl)cc3)ccc2O[C@H]1CN(C)Cc1ccc(C(F)(F)F)cc1 | inactive |
| CC(C)NC(=O)N(C)C[C@H]1OCCCC[C@H](C)Oc2ccc(NC(=O)Nc3ccc(C(F)(F)F)cc3)cc2C(=O)N([C@H](C)CO)C[C@@H]1C | inactive |
| C[C@@H]1CCCCO[C@@H](CN(C)Cc2ccc(C(=O)O)cc2)[C@@H](C)CN([C@@H](C)CO)C(=O)c2cc(NC(=O)Nc3cccc4ccccc34)ccc2O1 | inactive |
| CCS(=O)(=O)Nc1ccc2c(c1)C(=O)N(C)[C@@H]1CC[C@H](CC(=O)N[C@H]3CCN(Cc4ccccc4)C3)O[C@H]1CO2 | inactive |
| C[C@@H]1CN([C@H](C)CO)C(=O)c2cc(NS(=O)(=O)c3ccccc3)ccc2O[C@@H]1CN(C)Cc1ccc(Oc2ccccc2)cc1 | active |
